# Most compounds without a hit are left out; they make up all but 0.34% or so of the library.
# Pin1 inhibitor: inhibitors of human Pin1; Q13526; Pin1 FP peptide displacement, HiFluor488, 10 min; Potency, µM (top dose mostly 115 µM), inactives show top-dose activity, negative = inhibition, most hits filed as inhibitors; actives 0.009% (n = 390,000); AID 504891; active means well fitted inhibition curve with a large enough effect in the polarisation, with a control signal flat, not every such curve was filed as active; inconclusive means small, poorly fitted or top-dose-only effect, or effect the other way, or a change in a side signal; inactive means no such curve, though single readings can be large or run the other way; the % refers to the polarisation; further: potency means the concentration at half of the fitted maximal effect
# BCR signal inh: chronic active BCR signaling inhibition; ABC-DLBCL IkBa-CBG/CBR reporter, luminescence ratio, 4 h; Potency, µM (highest dose often 46.1 µM), without a hit: at the highest dose activity change, negative = inhibition, hits mostly inhibitors; actives 0.05% (n = 340,000); AID 493014; active means well fitted inhibition curve with a large enough effect in the signal ratio, with a control signal flat, not every such curve was filed as active; inconclusive means small, poorly fitted or top-dose-only effect, or effect the other way, or a change in a side signal; the % refers to the signal ratio;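 further: potency means the concentration at half of the fitted maximal effect; plate controls were basal doxycycline-induced cells for no effect and cells given 10 µM MG132 for full effect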
#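 TMD8 ABC-DLBCL cells carrying doxycycline-inducible green luciferase fused to IkappaBalpha plus unfused red luciferase were exposed to compounds (up to 46 uM) for 4 hrs at 37C. Activity came from the overlap-corrected green/red luminescence ratio.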
# PI4K2A inh: PI4K2A (human) kinase inhibition | purified PI4K2A, ADP-Glo luminescence, 1 h; stronger effect = lower value | activity change, negative = inhibition, % at 76.9 µM | actives 0.13% (n = 420,000); in the data active means activity change below about -50%; inconclusive means mostly about -30% to -49%;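 further: -100% = wells without enzyme as full effect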
#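 In this quantitative HTS, ADP production by PI4K2A was quantified luminescently after 1 h at ambient temperature; 100 microM adenosine served as plate-quality control.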
# Tb PFK block: inhibitors of T. brucei phosphofructokinase | O15648 | Potency, µM (series often up to 57.5 µM), inactives show at the top dose activity, negative = inhibition, actives largely listed as inhibitors | T. brucei PFK, ADP-Glo luminescence | actives 0.17% (n = 330,000) | AID 485367;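 further: potency means the concentration at half of the fitted maximal effect; 0% = uninhibited 1x PFK enzyme wells and -100% = no-enzyme wells; nearly all actives have a fitted effect of over 60% in size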
#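 PFK 1.25 nM, F6P 0.5 mM, ATP 0.1 mM, 0.1 M TEA pH 8.0, 5 mM MgCl2, 0.01% Tween20, 0.1% BSA; 45 min RT. ADP-Glo readout. qHTS titration up to 57 uM; curves fitted, compounds curve-classed.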
# Tb PGK inh: blocks T. brucei phosphoglycerate kinase; P07378; PGK/GAPDH coupled, Kinase-Glo luminescence, 60 min; Potency, µM (highest dose often 57.5 µM), inactives show at the highest dose activity change, negative = inhibition, usual class: inhibitors; actives 0.043% (n = 380,000); AID 602233; further: potency means the concentration at half of the fitted maximal effect; nearly all actives have a fitted effect of over 60% in size
# Target sequence (P07378 whole entry, looked up): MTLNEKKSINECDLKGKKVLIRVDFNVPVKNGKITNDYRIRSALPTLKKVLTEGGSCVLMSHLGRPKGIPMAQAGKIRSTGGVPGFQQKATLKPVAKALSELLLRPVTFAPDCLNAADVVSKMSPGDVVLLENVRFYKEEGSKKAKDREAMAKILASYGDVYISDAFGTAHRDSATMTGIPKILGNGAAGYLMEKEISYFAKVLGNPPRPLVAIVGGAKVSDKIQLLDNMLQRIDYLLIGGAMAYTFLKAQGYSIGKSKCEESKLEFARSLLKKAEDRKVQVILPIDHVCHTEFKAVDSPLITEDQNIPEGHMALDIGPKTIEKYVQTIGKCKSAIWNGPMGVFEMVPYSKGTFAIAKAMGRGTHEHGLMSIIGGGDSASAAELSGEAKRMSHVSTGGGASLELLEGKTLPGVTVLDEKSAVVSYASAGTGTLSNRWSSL
#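 Recombinant glycosomal PGK reaction used 1,3-bisphosphoglycerate generated in-well by GAPDH (100nM final) in 100mM TEA pH 7.6, 5mM MgCl2, 0.01% Tween-20. After 60 minutes at room temperature, ATP was read by Kinase-Glo Plus luminescence end-point.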
# * hit, by the source's call; i = inactive; u = inconclusive; x = no result given; ! = not active in a repeat. Unless noted, the call rests on the fitted dose curve; in most records, active means well fitted curve in the direction sought with a large enough effect; inconclusive means small, poorly fitted or top-dose-only effect, or another doubt; inactive means no such curve, though single readings can be large; an effect the other way counts as inactive or inconclusive. Unless noted, on the % scale 0 is the no-effect control and ±100 the full control effect.
SMILES,Pin1 inhibitor,BCR signal inh,PI4K2A inh,Tb PFK block,Tb PGK inh
COc1ccccc1C(=O)NCCC(=O)Nc1nc2ccccc2[nH]1,3.6%,u,-0.1,-15.9%,5.2%
CC(C)(C)OC(=O)NCc1nnc(-c2nc3ccccc3[nH]2)o1,0.1%,x,x,x,x
Cc1cnc(N2CCC(C(N)=O)CC2)nc1-c1cccc(N(C)C)c1,2.4%,x,x,x,x
O=S(=O)(c1ccc(Br)cc1)N1CCN(S(=O)(=O)c2ccc3c(c2)OCCO3)CC1,-1.0%,x,x,x,x
CC/C(C)=N\NC(=O)CNC(=O)c1ccc(Cl)cc1Cl,-4.3%,12.6µM*,-3.2,-6.5%,-5.4%
Nc1c(C(=O)O)cnc2c(-c3ccc(Cl)cc3)cnn12,-0.6%,u,-9.1,-2.0%,31.6µM*
CC(=NNC(=S)N1CCC1)c1ccccn1,-0.9%,x,-60.2*,x,-2.9%
COc1ccc(C2Nc3ccccc3C(=O)N2CCCN(C)C)cc1COc1ccc(NC(C)=O)cc1 (centres undefined),1.6%,x,x,x,x
CC(=NNC(=S)N1CCCC1)c1ccccn1,x,x,-11.6,x,-15.9%
Cc1ccc(NS(=O)(=O)c2ccc(N3CCCC3=O)cc2)cc1C,1.9%,x,x,x,x
N/C(=N\OC(=O)c1ccccc1Cl)c1ccccn1,-1.4%,u,-51.1*,u,u
CC/C(Cc1ccccc1)=N/NC(=O)CNC(=O)c1ccc(Cl)cc1Cl,-4.3%,-14.9%,2.7,1.8%,-10.0%
O=[N+]([O-])c1ccc(CNc2cccc(Cl)c2)s1,-0.4%,0.7%,-28.9,7.57µM*,6.6%
COc1ccccc1C(=O)Nc1nc2ccccc2[nH]1,0.7%,u,-90.8*,u,7.94µM*
Cc1ccc(C)n1-c1ccc(C(=O)O)cc1,x,-0.4%,x,10.7µM*,x
CN(C)c1ccc(-c2csc(N3CCC(C(N)=O)CC3)n2)cc1,15.1%,x,x,x,x
O=C1C(O)=C(O)C(=O)c2ccccc21,u,x,-50.5*,x,-10.3%
COc1ccccc1CNC(=O)COC(=O)c1cc(C)nc2ccccc12,2.0%,0.0%,1.6,-0.5%,-3.5%
c1c2c(cc3sc(N4CCOCC4)nc13)OCCO2,0.3%,u,-50.7*,-22.5%,u
O=C(Nc1ccccc1)Nc1nc(Nc2cc(F)cc(F)c2)nc(NC2CCCC2)n1,-11.5%,x,x,x,x
Cc1[nH]c(=O)[nH]c(=O)c1/C=N/NC(=O)[C@@H](N)CC(C)C,3.7%,u,-60.0*,-1.2%,-12.2%
NS(=O)(=O)c1cc2c(cc1Cl)CN(C1CCCCC1)C2=O,x,x,0.8,x,x
Cc1ccsc1C=Nc1ccc(O)cc1,u,u,-59.3*,-6.7%,u
CC(=O)c1cnc2c(-c3ccc(Cl)cc3)cnn2c1C,-0.6%,u,1.0,1.7%,0.8%
CN(C)[C@@H]1C(=O)C(C(N)=O)=C(O)[C@@]2(O)C(=O)C3=C(O)c4c(O)cccc4[C@@](C)(O)[C@H]3[C@H](O)[C@@H]12,u,u,-62.9*!,u,u
SMILES,Pin1 inhibitor,BCR signal inh,PI4K2A inh,Tb PFK block,Tb PGK inh
N#Cc1ccccc1NC(=O)CSC1=Nc2ccccc2C2CC=NN12 (centres undefined),9.1%,20µM*,-4.8,-7.6%,i
O=C(O)C1CCN(c2ncc(-c3ccc4c(c3)OCCCO4)s2)CC1,2.0%,x,x,x,x
Oc1cc2c(cc1O)[C@H]1c3ccccc3CN[C@@H]1CC2,x,u,x,2.39µM*,x
Cc1ccc(NS(=O)(=O)c2ccc3c(c2)CC(=O)N3C)cc1C,-0.9%,x,x,x,x
CNc1cc(-n2nc(C)cc2-c2ccccc2)ncn1,3.7%,-4.9%,7.5,-1.1%,-0.9%
N/C(=N\OC(=O)c1ccc(Cl)cc1)c1ccccn1,0.3%,u,-69.5*,-20.0%,u
Cc1c([S+](=O)([O-])N2CCN([S+](=O)([O-])c3c(F)cccc3F)CC2)sc2ccc(Cl)cc12,-0.9%,x,x,x,x
CN(C)c1ccc(-c2[nH][nH]c(=O)c2NC(=O)c2ccc3ccccc3n2)cc1,x,x,-65.1*,x,x
Cc1cc(=O)n(-c2ccc(C(=O)O)cc2)[nH]1,u,u,-56.3*,-4.0%,-11.2%
Cc1cc(=O)n(-c2ccc(O)cc2)[nH]1,-13.6%,u,u,0.8%,-3.5%
O=C(O)c1ccc(Nc2cnc3ccccc3n2)cc1,-0.9%,u,-55.1*,2.2%,-12.6%
CCOC(=O)c1sc2nccc(OC)c2c1N=CNOC,1.1%,3.8%,-59.3*,-1.9%,7.0%
N#Cc1ccccc1S(=O)(=O)N1CCN(S(=O)(=O)c2ccc3c(c2)OCCO3)CC1,6.8%,x,x,x,x

# From PubChem BioAssay
